Bioassay records (PubChem)
ssDAF12 agonist: activates DAF-12 receptor from parasite S. stercoralis; HEK293 ssDAF-12/GRIP1 lit1-tk-luc reporter, luminescence; % of 3 µM dafachronic acid response; activation, % at 6.8 µM; 1% of 370,000 active;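 active means activation above the mean over all tested compounds plus 3 SD, cut at about 0.9% in these data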;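 further: 0% = DMSO-only wells and 100% = 3 µM delta7-dafachronic acid wells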
hcDAF12 agonist: activates DAF-12 receptor from parasite H. contortus. activation, % at 6.8 µM. 1.4% of 370,000 active. HEK293 hcDAF-12 lit1-tk-luc reporter, luminescence; 0% DMSO, 100% Δ7-dafachronic acid;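 active means activation above the mean of all tested compounds plus 3 SD, cut at about 5.5% in these data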;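 further: 100% = response to 3 µM Δ7-dafachronic acid high control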
DAX1 inh-1: inhibitors of DAX1 repression of SF-1 activated StAR promoter; HEK293T StAR-luciferase reporter, SF-1/DAX-1 repression relief; inhibition, % at 6.8 µM; 1.1% of 370,000 active;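 active means inhibition above the mean over all tested compounds plus 3 SD, cut at about 3.6% in these data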;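 further: 0% = DAX-1 cells with DMSO and 100% = cells lacking DAX-1 with DMSO; higher inhibition means more luminescence from relief of DAX-1 repression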
hgDAF12 agonist: activates the H. glycines DAF-12 receptor ligand-binding domain | 1.8% of 370,000 active | activation, % at 6.8 µM | AID 687014 | HEK293 GAL4-hgDAF12 UAS-luciferase reporter, agonist luminescence; normalized to butyrate control;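 active means activation above a cutoff set at the mean of all screened compounds plus 3 SD, cut at about 10% in these data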;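 further: 0% = DMSO wells and 100% = sodium butyrate wells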
DAX1 inh-2: NR0B1 (DAX1) inhibition. P51843. HEK293 Gal4-DAX1 luciferase reporter, luminescence. inhibition, % at 6.75 µM. 0.99% of 340,000 active. AID 504766;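 active means inhibition above the mean over all tested compounds plus 3 SD, cut at about 4.2% in these data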;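 further: 0% = DAX1-transfected cells with DMSO and 100% = empty-vector control cells with DMSO; inhibition shows as a rise in luminescence from relieved DAX1 repression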
SMARCA2 activ: increases SMARCA2 function in MMTV reporter cells; 1% of 370,000 active; activation, % at 9.1 µM; MG213 cells, MMTV-luciferase reporter, dexamethasone, overnight; in the data active means activation above about 7.8%;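 further: 0% = vehicle wells and 100% = reference activator wells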
hgDAF12 conf: hgDAF-12 agonism, confirmation assay | activation, % at 6.8 µM | shares compounds with hgDAF12 agonist | 80% of 3,300 active | HEK293 GAL4-hgDAF12 luciferase reporter, agonist mode; percent of butyrate response;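 active means mean activation over triplicate wells above the hit cutoff derived from the earlier primary screen, cut at about 11% in these data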;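 further: 0% = DMSO low control and 100% = 2 mM sodium butyrate high control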
LXRb DAF12 ctr: activates human LXR-beta, counter-screen for DAF-12 agonists | shares compounds with hgDAF12 agonist | HEK293 Gal4-LXR luciferase reporter, 24 h | activation, % at 6.8 µM | 3,300 tested, under 10 active;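 active means mean activation of the triplicate above a set limit carried over from the primary screen, none filed active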
Target sequence (P55055 whole entry, looked up, the tested form may be a part): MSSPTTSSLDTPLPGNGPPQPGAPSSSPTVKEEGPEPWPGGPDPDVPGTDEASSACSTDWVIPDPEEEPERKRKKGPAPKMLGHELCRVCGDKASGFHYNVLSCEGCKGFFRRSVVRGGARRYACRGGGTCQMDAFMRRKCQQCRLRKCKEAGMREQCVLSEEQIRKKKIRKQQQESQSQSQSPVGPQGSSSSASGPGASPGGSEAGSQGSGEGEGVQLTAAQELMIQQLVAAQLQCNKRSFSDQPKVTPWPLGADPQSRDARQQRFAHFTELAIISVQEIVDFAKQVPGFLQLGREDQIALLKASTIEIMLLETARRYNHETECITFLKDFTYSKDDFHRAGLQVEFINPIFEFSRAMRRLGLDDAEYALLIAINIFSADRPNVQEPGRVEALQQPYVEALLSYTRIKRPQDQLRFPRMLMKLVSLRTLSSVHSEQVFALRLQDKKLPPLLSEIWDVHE
* hit, by the source's call; nt = no result shown. Rows were chosen to be rich in hits. Some 4.8% of all compounds tested hit in one or more screens of this group.

SMILES	ssDAF12 agonist	hcDAF12 agonist	DAX1 inh-1	hgDAF12 agonist	DAX1 inh-2	SMARCA2 activ	hgDAF12 conf	LXRb DAF12 ctr
COC(=O)c1cc(=O)nc(NN=Cc2ccccc2O)s1	-1	0	1	1	nt	-4	nt	nt
CC(=O)Nc1c(O)nc(SCC(=O)Nc2ccc(C(C)=O)cc2)[nH]c1=O	-1	3	0	14*	1	5	12*	0
O=C(Cc1c(F)cccc1Cl)NC1CCN(Cc2ccccc2)CC1	-1	0	2	-2	1	-1	nt	nt
N#CCCCc1cn(-c2nc3ccccc3s2)nn1	1	2	4.0*	14*	nt	0	13*	0
O=C(NC(Cc1c[nH]c2ccccc12)C(=O)N/N=C/c1cccc2ccccc12)c1cccs1 (stereo not given)	-1	-2	-1	0	0	-6	nt	nt
COc1ccc(/C=C/C2=Nc3ccccc3NC(C)(C)C2)cc1OC	1.0*	6	2	16*	3	3	7	0
CC(=O)c1cccc(NC(=O)c2ccc3ccccc3c2)c1	1	4	3	19*	2	3	17*	1
Cc1nc2ccccc2cc1C(=O)N/N=C/c1cccc([N+](=O)[O-])c1	-1	-1	-1	-1	-2	-5	nt	nt
O=C(Nc1cccc2ccccc12)OCc1ccccc1	0	3	1	17*	1	0	6	0
COc1ccc2cc(-c3ccn[nH]3)ccc2c1	1	4	1	14*	3	7	15*	1
c1ccc2[nH]c(NCc3ccc4c(c3)OCO4)nc2c1	-1	3	3	14*	1	5	10	0
Fc1ccc(CN2C3=NCCN3c3ccccc32)cc1	-1	-1	0	-1	4	1	nt	nt
COCCC1CCCCN1C(=O)c1ccc2nc(Cc3ccccc3F)oc2c1 (stereo not given)	0	5.6*	3.9*	14*	1	7	12*	1
O=[N+]([O-])c1cccc(-c2nnc(-c3ccccc3)o2)c1	-1	3	0	14*	0	3	16*	1
CC1CCN(C(=O)CCc2nnc(-c3ccccc3)o2)CC1	0	1	1	14*	0	3	11*	0
O=C(Nc1ccccc1F)c1ccc(CSc2ncccn2)cc1	0	4	3	16*	1	2	15*	1
O=C(COC(=O)c1ccc[nH]c1=O)NC1CC1	-1	0	2	1	1	-3	nt	nt
CCCCc1cc(=O)oc2cc(C)cc(OCC(=O)Nc3ccccn3)c12	0	4	1	15*	1	2	7	0
CC(=O)Nc1ccc(C=NNc2nnc(NN=Cc3ccc(NC(C)=O)cc3)c3ccccc23)cc1	-1	0	0	1	-3	-4	nt	nt
Cc1ccc(NC(=O)COc2cccc(-n3cnnn3)c2)cc1S(=O)(=O)N1CCOCC1	-2	-1	-2	-5	-1	-4	nt	nt
CC(=O)c1ccc(N2CCN(S(=O)(=O)c3c(C)[nH]c(C)c3C(=O)N3CCCCC3)CC2)cc1	0	-1	0	1	2	-1	nt	nt
Fc1cc(Cl)cc2ccc(-c3ccccc3)nc12	1	3	2	15*	nt	5	9	0
COc1ccc(CNC(=O)c2ccc(CS(=O)c3ccccc3)o2)cc1 (stereo not given)	-1	0	0	4	0	0	nt	nt
CC(=O)COc1ccc2cc(-c3ccccc3)c(=O)oc2c1	0	6.2*	2	17*	3	6	17*	1
O=C1NC(c2ccc3ccccc3c2)Nc2ccccc21 (stereo not given)	0	3	2	14*	3	2	13*	0
SMILES	ssDAF12 agonist	hcDAF12 agonist	DAX1 inh-1	hgDAF12 agonist	DAX1 inh-2	SMARCA2 activ	hgDAF12 conf	LXRb DAF12 ctr
CCOC(=O)c1sc(NC(=O)c2sccc2C)cc1C	1.2*	6.4*	2	17*	3	0	17*	1
O=C(Nc1ccc(NC(=O)c2ccccc2Cl)nc1)c1ccco1	-1	0	0	4	0	3	nt	nt
CS(=O)(=O)c1ccc2nc(NC(=O)c3cccs3)sc2c1	1	6.3*	4.0*	15*	-2	4	16*	1
Cc1ccc(NC(=O)CSCc2ccc(F)cc2)cc1	-1	3	2	14*	-1	1	10	0
Cc1cccc(-n2ncc3c(Nc4ccc(F)cc4)ncnc32)c1	-1	-2	2	5	1	3	nt	nt
CCOC(=O)C(C(=O)OCC)C(Nc1cccc(Br)c1)c1ccccc1 (stereo not given)	-2	-1	-1	-1	-3	-1	nt	nt
CC(C)(C(=O)O)n1cncn1	1	-1	0	0	0	0	nt	nt
